Screening data as filed in PubChem.
Sampled rows, rich in hits. Any-hit rate of the full collection: about 2.4%.
HSP90 inh: HSP90 inhibitors, primary screen, cell lysate, luminescence; Heat shock protein HSP 90 (rabbit reticulocyte lysate; luciferase refolding); Rabbit reticulocyte lysate, luciferase refolding luminescence, 3 h; inhibition, % at 5.6 µM; 290,000 tested, 0.91% active; AID 1789, 2009;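 active = inhibition above the screen-wide mean plus 3 SD, computed separately per campaign, cut at about 16% in these data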;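 note: 0% = DMSO wells and 100% = 60 µM geldanamycin wells; inhibitors lower the luminescence because luciferase stays unfolded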
HSF1 inhib: HSF1 inhibitors in luciferase reporter cells, primary screen, cell-based, NIH3T3, luminescence. NIH3T3-HGL HSE-luciferase, MG132-induced, luminescence 8 h; active compounds read low. activity change, negative = inhibition, % at 7.5 µM (by protocol). 300,000 tested, 0.77% active. AID 2098, 2009;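 active = more than half of replicate wells show activity change below -50%, luminescence cut by over half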;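 note: luciferase reports HSF-1 transcriptional activity via heat shock element; 0% = median of DMSO wells and -100% = zero luminescence signal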
STAT3 inh: IL-6 driven STAT3 reporter inhibitors, primary screen, U3A cells, luciferase, luminescence, MLSCN library; inhibition, % at 5.5 µM; 190,000 tested, 0.89% active; IL-6 STAT3-luciferase reporter; host cell line lacks STAT1;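 active = inhibition above the mean inhibition across all screened compounds plus 3 SD, cut at about 44% in these data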;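 note: 0% = DMSO only wells and 100% = 100 µM nifuroxazide control wells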
PPC-1+TRAIL kill: compounds killing PPC-1 cancer cells with TRAIL present, primary screen, TRAIL potentiator project, ATPLite luminescence, uHTS; PPC-1 cells + TRAIL, ATPLite viability luminescence; 220,000 tested, 0.41% active; cell killing (% activity), % at 4 µM or 5 µM;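 active = cell killing above 50% in the first pass at 4 µM, then a duplicate retest at 5 µM averaging 50% or more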;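 note: plate controls were cells with TRAIL plus DMSO for no effect and medium-only wells lacking cells for full effect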
TRAIL sens C8: viability loss with TRAIL in NB7+C8 cells, primary screen, TRAIL sensitizer project, cell-based, ATPlite luminescence | AID 624354, 2012 | inhibition (viability loss, TRAIL sensitization), % at 10 µM | 360,000 tested, 1% active;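 active = compounds causing at least 50% loss of cell viability in the single-dose screen, relative to plate controls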
STAT1 blocker: STAT1 signaling inhibitors, primary screen, cell-based, HTS, luciferase reporter; NIH 3T3 STAT1-luciferase reporter, IFN-gamma, luminescence; inhibition, % at 5.5 µM; 200,000 tested, 0.35% active; AID 920, 2007;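 active = inhibition above a set limit, the mean inhibition across all tested compounds plus 3 SD, cut at about 34% in these data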;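 note: 0% = IFN-gamma with DMSO and 100% = IFN-gamma with 300 µM nifuroxazide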
The depositor's hits bear a star.

What do the screens show for `c1ccc(-c2cc(-c3nc(-c4ccccn4)no3)c3ccccc3n2)cc1`?
HSP90 inh: 2.1; HSF1 inhib: -0.6; STAT3 inh: 26.1; TRAIL sens C8: 8.4; STAT1 blocker: -3.6

How did Cc1cc([N+](=O)[O-])ccc1NC(=O)CCC(=O)N1CCCC1 do in these assays?
HSP90 inh: -2.1; HSF1 inhib: -1.3; TRAIL sens C8: -4.9

What do the screens show for `O=C1NC[C@H](Cc2ccc(O)cc2)N(C[C@@H]2CCCN2C[C@H](Cc2ccccc2)N2C[C@H](Cc3ccc(O)cc3)N(CC3CCCCCC3)C(=O)C2=O)C1=O`?
TRAIL sens C8: -6.0

How did Cc1ccc(C(=O)Nc2ccc(-c3csc(C)n3)cc2)cc1 do in these assays?
HSP90 inh: 0.9; HSF1 inhib: 21.9; STAT3 inh: 12.5; PPC-1+TRAIL kill: 11.4; TRAIL sens C8: 11.4; STAT1 blocker: -71.6

Results for Cc1cccc(NC(=O)c2cnc3sccn3c2=O)c1 ?
HSP90 inh: 9.4; HSF1 inhib: 12.0; PPC-1+TRAIL kill: 44.1; TRAIL sens C8: 34.6; STAT1 blocker: -28.0

Results for O=S1(=O)N[C@H](c2ccccc2)C[C@H](c2ccc(C(F)(F)F)cc2)O1 ?
HSP90 inh: -7.9; HSF1 inhib: -56.4*; TRAIL sens C8: -22.9

What do the screens show for `COc1ccc(NC(=O)CN(C)S(=O)(=O)c2ccc3c(c2)CCC(=O)N3)c(OC)c1`?
HSP90 inh: -2.4; HSF1 inhib: -86.3*; STAT3 inh: 6.0; PPC-1+TRAIL kill: 5.5; TRAIL sens C8: -3.8; STAT1 blocker: 2.2

What do the screens show for `Oc1c(C=NCc2ccccc2)sc2ccccc12`?
HSP90 inh: 24.2*; HSF1 inhib: 20.9; STAT3 inh: -1.5; PPC-1+TRAIL kill: 2.3; TRAIL sens C8: 8.2; STAT1 blocker: -48.3

What do the screens show for `CCCOc1ccc2cc(C(=O)NCc3ccccc3)c(=O)oc2c1`?
HSP90 inh: -0.7; HSF1 inhib: -60.6*; TRAIL sens C8: -3.8

Results for CCOC(=O)N1CCN(S(=O)(=O)c2ccc3c(c2)OCC(=O)N3)CC1 ?
HSP90 inh: 6.3; HSF1 inhib: -51.9*; STAT3 inh: 5.2; PPC-1+TRAIL kill: -6.6; TRAIL sens C8: -6.7; STAT1 blocker: 0.0

What do the screens show for `CC(C)(C)c1ccc(C(=O)O/N=C(\N)Cc2cccs2)cc1`?
TRAIL sens C8: 94.2*

How did CCCc1cc(=O)oc2cc(OCc3nn[nH]n3)ccc12 do in these assays?
HSP90 inh: 3.0; HSF1 inhib: 0.2; STAT3 inh: 3.3; PPC-1+TRAIL kill: 26.4; TRAIL sens C8: 0.8; STAT1 blocker: -3.0

How did O=C(NCCCn1ccnc1)c1sc2cc([N+](=O)[O-])ccc2c1Cl do in these assays?
TRAIL sens C8: 17.8

What do the screens show for `CC1CC(c2ccccc2)NS(=O)(=O)O1` (centres undefined)?
HSP90 inh: -2.5; HSF1 inhib: -1.6; TRAIL sens C8: 7.6

What do the screens show for `N#Cc1c(N)n(C2OC(CO)C(O)C2O)c2ncnc(N)c12` (centres undefined)?
HSF1 inhib: 78.4*; TRAIL sens C8: 44.5

What do the screens show for `COc1ccc(C(=O)C2CCCN(Cc3ccc(NC(C)=O)cc3)C2)cc1OC` (centres undefined)?
HSP90 inh: -6.2; HSF1 inhib: -71.6*; TRAIL sens C8: 2.3

How did CCC(=O)NC(NC(=S)Nc1ccc(S(N)(=O)=O)cc1)C(Cl)(Cl)Cl (centres undefined) do in these assays?
HSP90 inh: -1.0; HSF1 inhib: -3.1; STAT3 inh: 5.2; PPC-1+TRAIL kill: 17.4; TRAIL sens C8: 2.9; STAT1 blocker: -3.6

What do the screens show for `CCCCC(CC)CN1C(=O)/C(=C/c2ccncc2)SC1=S` (centres undefined)?
HSP90 inh: -1.2; HSF1 inhib: 9.8; STAT3 inh: -3.1; PPC-1+TRAIL kill: 3.1; TRAIL sens C8: 86.5*; STAT1 blocker: 2.0

Results for CC(C)Oc1ccccc1OC1(C)CCN(Cc2ccc(OC(F)(F)F)cc2)C1 (centres undefined) ?
TRAIL sens C8: 10.1

What do the screens show for `Cc1cc(C)c2cc(CN(CCN(C)C)C(=O)Nc3ccccc3Cl)c(=O)[nH]c2c1`?
HSP90 inh: -0.2; HSF1 inhib: -50.2*; STAT3 inh: 7.6; PPC-1+TRAIL kill: 6.5; TRAIL sens C8: -1.3; STAT1 blocker: 0.1
